From PubChem BioAssay (NCI)
This is part of a sample that, as a whole, favours compounds with a hit. Of some 83,000 tested, about 20% had one in any assay.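 A percent growth of 40 corresponds to 60% growth inhibition; 0 means no net growth; -100 means all cells died. Active threshold: below 10.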 A number with no mark means an inactive call. Calls of active or inactive are those of the source.

How the values were obtained:
Assay in all cases: NCI-60 one-dose screen, 48 h (100 = growth as untreated, 0 = no growth, -100 = all killed)
Conditions in all cases: 10 µM
NCI-H23 lung = test system: NCI-H23 lung
NCI-H226 lung = test system: NCI-H226 lung
NCI-H322M lung = test system: NCI-H322M lung
NCI-H460 lung = test system: NCI-H460 lung
NCI-H522 lung = test system: NCI-H522 lung
786-0 renal = test system: 786-0 renal
COLO 205 colon = test system: COLO 205 colon
DU-145 prostate = test system: DU-145 prostate
K-562 leukemia = test system: K-562 leukemia
MALME-3M melanoma = test system: MALME-3M melanoma
RXF 393 renal = test system: RXF 393 renal
SF-268 CNS = test system: SF-268 CNS
SF-295 CNS = test system: SF-295 CNS
SF-539 CNS = test system: SF-539 CNS
UACC-257 melanoma = test system: UACC-257 melanoma
M14 melanoma = test system: M14 melanoma
A549/ATCC NSCLC = test system: A549/ATCC NSCLC
MDA-MB-231 breast = test system: MDA-MB-231 breast
HOP-62 NSCLC = test system: HOP-62 NSCLC
HOP-92 NSCLC = test system: HOP-92 NSCLC

Row | Compound | growth (NCI-H23 lung) | growth (NCI-H226 lung) | growth (NCI-H322M lung) | growth (NCI-H460 lung) | growth (NCI-H522 lung) | growth (786-0 renal) | growth (COLO 205 colon) | growth (DU-145 prostate) | growth (K-562 leukemia) | growth (MALME-3M melanoma) | growth (RXF 393 renal) | growth (SF-268 CNS) | growth (SF-295 CNS) | growth (SF-539 CNS) | growth (UACC-257 melanoma) | growth (M14 melanoma) | growth (A549/ATCC NSCLC) | growth (MDA-MB-231 breast) | growth (HOP-62 NSCLC) | growth (HOP-92 NSCLC)
1 | CC(=O)Nc1cc2c(cc1Cl)Cc1cc(Cl)ccc1-2 | 77.1% | 83% | 96% | 95.9% | 79.6% | 112% | 105% | 106% | 108% | 113% | 98.7% | 88.4% | 109% | 88.1% | 88.9% | 106% | – | – | – | –
2 | O=C(CI)OCC(COC(=O)CI)OC(=O)CI | 65.9% | 97.1% | 112% | 98.9% | – | 45.9% | 33.2% | 59.5% | 41.6% | 24.3% | 24.7% | 93.2% | 94.8% | 114% | 76.5% | 83.2% | 104% | 91.3% | – | –
3 | CC1(C)N=C(N)N=C(N)N1c1cccc(C#N)c1 | 75.2% | 67.9% | 64.6% | 22.3% | 65.6% | 35.8% | 66.8% | 46.7% | 20.7% | 70.7% | 50.7% | 29.8% | 35.3% | 46.2% | 73.3% | 40% | 29.4% | 78.4% | – | –
4 | N=C1S/C(=C/c2ccc(-c3ccc4c(c3)C(=O)NC4=O)o2)C(=O)N1c1ccc(Br)cc1 | 55.8% | 66.5% | 43% | 34.6% | 35.5% | 45.9% | 55.1% | 27.8% | 21.5% | 18.3% | -28.5% (active) | 39.3% | 22.1% | 87.8% | 47.7% | 36.7% | 34.5% | 46.5% | – | –
5 | CC[C@@H]1NC(=O)[C@H]([C@H](O)[C@H](C)C/C=C/c2ccc(CN3C(=O)CCCC3=O)cc2)N(C)C(=O)[C@H](C(C)C)N(C)C(=O)[C@H](CC(C)C)N(C)C(=O)[C@H](CC(C)C)N(C)C(=O)[C@@H](C)NC(=O)[C@H](C)NC(=O)[C@H](CC(C)C)N(C)C(=O)[C@H](C(C)C)NC(=O)[C@H](CC(C)C)N(C)C(=O)CN(C)C1=O | 68.8% | -22.8% (active) | – | 71.2% | 23.5% | 67.1% | 53.9% | 64.1% | 39.6% | 83% | 17.3% | 63.1% | 39% | 23.7% | 20.8% | – | 47.1% | 51.4% | 62.1% | 53.3%
6 | CC(C)(C)c1ccc(S(=O)(=O)N[C@H]2CC[C@H]3[C@@H]4CCc5cc(O)ccc5[C@H]4CC[C@]23C)cc1 | 50.3% | 55.7% | 78.7% | 33.7% | 31.8% | 49.6% | – | 62.9% | 17% | 25.6% | 12% | 50.9% | – | 78.7% | 68.7% | 45.8% | 28.5% | 33.7% | – | –
7 | COc1ccc2nc3cc(Cl)ccc3c(NCCCNCCO)c2c1 | -21.7% (active) | -9.48% (active) | -22.6% (active) | -8.13% (active) | -86.5% (active) | 6.46% (active) | – | 5.64% (active) | -4.13% (active) | 17.8% | – | -13.2% (active) | 3.49% (active) | -10.2% (active) | -75.4% (active) | -62.8% (active) | -26.2% (active) | -53.8% (active) | – | –
8 | COC(=O)c1cc2oc(/C=C3/SC(=S)N(N)C3=O)cc2n1Cc1ccccc1 | 58.4% | 57% | 39.4% | 40.5% | – | – | 75% | 32.7% | 7.35% (active) | -69.9% (active) | -19.1% (active) | 46.4% | 68% | 44.7% | 49.6% | – | – | 6.49% (active) | – | -69% (active)
9 | Cc1cc(C)nc(NS(=O)(=O)c2ccc(Nc3nc4nc(NCc5ccccc5)nc(-c5ccc(O)cc5)c4c(=O)[nH]3)cc2)n1 | 31.6% | 31.9% | 10.2% | – | – | – | 35.3% | 33% | 37.8% | -12.6% (active) | -1.77% (active) | 27.8% | 27.3% | 39.9% | 66.1% | – | 43.9% | 29.2% | – | –
10 | O=C(CCl)Oc1ccc(OC(=O)CCl)cc1 | 78.3% | 96.5% | 101% | 95% | -14.1% (active) | 82% | – | 88.6% | 93.6% | 88.4% | 109% | 93.8% | 108% | 72.8% | 89.1% | 85.9% | 96% | 81.1% | – | –
11 | IC(I)I | 102% | 100% | 102% | 109% | 119% | 101% | – | 107% | 120% | – | 125% | 96.4% | 114% | 118% | 109% | 99% | 102% | 88.6% | – | –
12 | NC(N)=N/N=C(\c1ccccc1)C(O)c1ccccc1 (stereo not drawn) | 101% | 96.1% | 101% | – | 82.5% | 98.3% | 101% | 112% | 90.7% | 96.2% | 98.8% | – | 102% | 111% | 101% | 97.3% | 102% | 100% | – | 95%
13 | COc1cc2nc(SCC(=O)Nc3cc(OC)c(OC)c(OC)c3)n(Cc3ccccc3)c(=O)c2cc1OC | 69.6% | 45.9% | 65.2% | 68.7% | – | -6.9% (active) | 96.2% | 54.6% | – | 45.6% | 36.7% | 39.5% | 45.8% | 6.77% (active) | 20.6% | 39.3% | 28.1% | 41% | – | –
14 | O=c1oc2c(cc1-c1ccc(F)cc1)C(O)Oc1ccccc1-2 (stereo not drawn) | 99.2% | 105% | 83.1% | 80.8% | – | – | 101% | 98.1% | 66.7% | 58.4% | 93.9% | 81.4% | 84.2% | 74.4% | 84.1% | – | 88.9% | 77.8% | – | 48.8%
15 | c1ccc(CCCCc2ccc3ccccc3n2)cc1 | 102% | 94.8% | 99.7% | 105% | 75.3% | 102% | – | 111% | 102% | 98.2% | – | 99% | 106% | 101% | 103% | 98.1% | 98.5% | 106% | – | –
16 | CSc1ccc(-c2cc(-c3ccc(NC(=O)CCCN4CCCC4)cc3)nc(-c3ccc(NC(=O)CCCN4CCCC4)cc3)c2)cc1 | 92.8% | 81.9% | 94.8% | 32.1% | 62.5% | 80.7% | 82.6% | 104% | -36.4% (active) | 88.4% | 51.1% | 48.6% | – | 75.7% | 95.3% | 88.4% | 46.2% | -4.05% (active) | – | –
17 | CCOC(=O)c1cocc1C(=O)O | 109% | 102% | 110% | 104% | 106% | 103% | 108% | 113% | 92.6% | 106% | 114% | 108% | 101% | 107% | 103% | 103% | 101% | 118% | – | –
18 | CCCCC1(O)CCCCC1 | 108% | 97.3% | 105% | 108% | – | 92.6% | 99.1% | 101% | 96.1% | 97.2% | 98.8% | 103% | 97.6% | 118% | 102% | 99.3% | 103% | 103% | – | –
